High-throughput results (PubChem)
aSyn UTR act – Activators via SNCA 5'UTR binding, MLPCN. alpha-synuclein 5'UTR reporter, activators screen. activity score, % (tested at 7.5 µM), hits read low. 300,000 tested, 7.1% active. AID 1814; in the data active = activity score below about -60%
Active calls of the source: *. These entries were drawn from the full list.

SMILES | aSyn UTR act
COc1ccccc1NC(=O)Nc1ccc(C(=O)N2CCCCC2)cc1 | -98.6*
N#Cc1ccsc1NC(=O)COC(=O)c1ccc2ccccc2c1 | -203.3*
Cc1cc(N2CCN(c3ccc(F)cc3)CC2)nc2cc(O)ccc12 | -66.1*
COc1cc(-c2nnc3n2N=C(c2ccccc2)CS3)cc(OC)c1OC | 62.8
O=C(N/N=C/c1ccccn1)c1cc(-c2ccc3ccccc3c2)n[nH]1 | -160.9*
C/C(=N\NC(=O)c1ccc(Br)cc1)c1ccccc1 | -158.0*
O=C(Nc1nccs1)c1ccc(COc2ccccc2)o1 | -113.2*
COC(=O)c1c(C)oc2ccc(N(C(=O)c3ccncc3)S(=O)(=O)c3ccc(C)cc3)cc12 | 109.8
Cc1ccc(Oc2ncnc3sccc23)cc1 | -142.5*
COc1cc(C2CC(c3cccs3)=NN2C(=O)CCl)ccc1OC(F)F (stereo not drawn) | 107.1
C/C(=N\NC(=O)CSCc1ccc(Cl)cc1)c1ccc(NC(=O)c2ccccc2)cc1 | -137.0*
COc1ccc(C(=O)Nc2ccc(NC(=O)C3CC3)nc2)cc1 | -86.9*
O=C(COc1ccc(F)c(Cl)c1)c1ccc[nH]1 | -70.8*
Cc1ccc(C2(c3ccc(C)cc3)CC2C(=O)Nc2ccc([N+](=O)[O-])cc2O)cc1 (stereo not drawn) | 67.2
O=C(Nc1ccccc1)OCCOc1ccccc1 | -143.4*
Cc1ccc(-n2ncc3c(SCc4cccc(C)c4)ncnc32)cc1 | -90.1*
Cc1ccc2nc(SC(C)C(=O)N3CCOCC3)[nH]c2c1 (stereo not drawn) | -94.4*
COC1c2ccccc2C(=O)N1CCc1ccc(Cl)cc1 (stereo not drawn) | -73.4*
Cn1c(-c2ccc(F)cc2)cnc1NCc1ccccc1F | -66.1*
Fc1cccc(F)c1/C=N/Nc1ccccn1 | -230.4*
CC(=O)c1cccc(NC(=S)NC(=O)c2ccc(Br)cc2)c1 | -142.9*
COc1cccc(OCc2cc(C(=O)N3CCCC3c3ccccn3)no2)c1 (stereo not drawn) | -84.3*
O=C(NC1CCCC1)c1cc(-c2cccc(Cl)c2)on1 | -185.8*
O=C(Nc1nccs1)c1ccc(-c2cccc([N+](=O)[O-])c2)o1 | -174.8*
CCCOc1ccc(-c2csc3nc[nH]c(=O)c23)cc1 | -159.3*
SMILES | aSyn UTR act
O=C(Nc1nnc(-c2ccncc2)s1)Nc1ccccc1F | -102.5*
FC(F)(F)c1ccc(N/N=C/c2cccnc2)nc1 | -115.2*
O=C1OC(/C(=C\Nc2cc(Cl)ccc2O)[N+](=O)[O-])c2ccccc21 (stereo not drawn) | -102.1*
CSc1ccccc1NC(=S)NCc1ccc(Cl)cc1 | -109.8*
COc1ccc(S(=O)(=O)Oc2ccc3ccccc3c2)cc1 | -92.9*
Cc1ccccc1S(=O)(=O)Oc1ccc2ccc(O)cc2c1 | -131.1*
C/C(=N\N=C(/N)c1nonc1N)c1ccc2c(c1)OCO2 | -109.6*
Cc1ccccc1/C=N/Nc1nc2ccccc2[nH]1 | -114.8*
CC/C(C)=N/Nc1nc(-c2cc3cccc(OC)c3oc2=O)cs1 | -108.3*
C[C@@H](CO)NC(=O)c1ccc2c3n(nc2c1)-c1ccc(Cl)cc1CO3 | -192.2*
CCOCCCNC(=O)c1ccc2c(c1)N=C(CC)c1cc(Br)ccc1S2 | 88.0
O=C(Nc1ccc(Br)c(C(F)(F)F)c1)c1ccccc1 | -90.1*
CN(C)c1ccc(C(=O)c2ccc(N(C)C)c3ccccc23)cc1 | 89.0
C=CCNC(=O)Cn1nnc(-c2ccc(-c3ccc(OC)cc3)cc2)n1 | -128.7*
c1cn2cc(CSC3CCCCC3)nc2s1 | -130.4*
COc1ccc(/C=C/C(=O)Nc2cccnc2Cl)cc1 | -224.2*
CC(=C/c1ccco1)/C=N/N1CCN(c2ccccc2)CC1 | -175.4*
O=C(Cc1ccccc1)Nc1ccc(NC(=O)c2ccco2)nc1 | -148.6*
c1ccc(OCCOc2ncnc3sccc23)cc1 | -125.8*
CCc1ccc(C(=O)Nc2ccc3nc(C)ccc3c2)cc1 | -177.5*
Cc1cc(NC(=O)NC(=O)c2cccc(OC(F)(F)C(F)F)c2)n[nH]1 | -118.5*
Oc1ccccc1/C=N/Nc1ccccc1 | -133.2*
CN(C)S(=O)(=O)c1ccc(C(=O)NCCSc2ccccc2)cc1 | -115.5*
COCC(=O)Nc1c(C(=O)Nc2ccc3c(c2)OCCO3)oc2ccccc12 | -72.2*
O=C(Nc1nnc(CC2=CCCCC2)s1)Nc1ccccc1F | -80.9*
SMILES | aSyn UTR act
c1ccc(OCc2nc(-c3ccncc3)no2)cc1 | -81.8*
CCc1nnc(NC(=O)c2ccc3c(c2)C(=O)N(C(C)(C)C)C3=O)s1 | -145.0*
CCOc1ccc(-c2cc(C(=O)NCCCn3ccnc3)c3cc(Br)ccc3n2)cc1 | 60.3
COc1ccc(Oc2c(C)oc3cc(OC(=O)N4CCOCC4)ccc3c2=O)cc1 | 56.2
O=C1N(Cc2ccc(F)cc2)CCN1c1ccc(F)cc1 | -81.4*
Cc1ccc(C(=O)Nc2ccc(Nc3ccccc3)cc2)cc1C | -62.2*
COc1cccc2c1OC1(C)CC2NC(=O)N1c1cccc(C(=O)Nc2ccc3c(c2)OCCO3)c1 (stereo not drawn) | -67.1*
Cc1ccc(C(=O)Oc2ccc(-c3nccc(-c4ccccn4)n3)cc2)cc1 | -144.0*
CCOC(=O)c1c(C)[nH]c(C(=O)OCC(=O)Nc2sccc2C(N)=O)c1C | -118.6*
NC(=O)c1c(NC(=O)c2ccccc2F)sc2c1CCCC2 | -170.2*
CCCOC(=O)/C(=C\C=C\c1ccco1)NC(=O)c1ccccc1 | -85.8*
O/N=C/c1ccc(OCc2ccccc2F)c(Cl)c1 | -92.0*
